Screening data deposited in PubChem by The Scripps Research Institute Molecular Screening Center.
GalR3 antagonist: human GalR3 antagonism; 360,000 tested, 0.44% active; O60755; AID 651719; HEK293 GalR3-CNG cAMP membrane potential fluorescence; galR3 body fused to GalR1 C-terminus; inhibition, % at 3 µM;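 active means inhibition above the screen-wide average plus 3 SD, cut at about 13% in these data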;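 further: forskolin and galanin both at EC90 stimulate the cells; cAMP rise reported by CNG channel membrane potential dye signal; 0% = forskolin plus galanin with DMSO and 100% = forskolin alone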
SRC1 inh: inhibitors of human steroid receptor coactivator 1 (SRC1); Q15788; HEK293 GAL4-SRC1 luciferase reporter, luminescence; inhibition, % at 3.6 µM; 360,000 tested, 0.12% active; AID 588354;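 active means inhibition above the campaign mean plus 3 SD, with each screening campaign given its own cutoff, cut at about 60% in these data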;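 further: 0% = DMSO treated cells and 100% = gossypol at 36 µM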
Target sequence (Q15788 whole entry, looked up, the tested form may be a part): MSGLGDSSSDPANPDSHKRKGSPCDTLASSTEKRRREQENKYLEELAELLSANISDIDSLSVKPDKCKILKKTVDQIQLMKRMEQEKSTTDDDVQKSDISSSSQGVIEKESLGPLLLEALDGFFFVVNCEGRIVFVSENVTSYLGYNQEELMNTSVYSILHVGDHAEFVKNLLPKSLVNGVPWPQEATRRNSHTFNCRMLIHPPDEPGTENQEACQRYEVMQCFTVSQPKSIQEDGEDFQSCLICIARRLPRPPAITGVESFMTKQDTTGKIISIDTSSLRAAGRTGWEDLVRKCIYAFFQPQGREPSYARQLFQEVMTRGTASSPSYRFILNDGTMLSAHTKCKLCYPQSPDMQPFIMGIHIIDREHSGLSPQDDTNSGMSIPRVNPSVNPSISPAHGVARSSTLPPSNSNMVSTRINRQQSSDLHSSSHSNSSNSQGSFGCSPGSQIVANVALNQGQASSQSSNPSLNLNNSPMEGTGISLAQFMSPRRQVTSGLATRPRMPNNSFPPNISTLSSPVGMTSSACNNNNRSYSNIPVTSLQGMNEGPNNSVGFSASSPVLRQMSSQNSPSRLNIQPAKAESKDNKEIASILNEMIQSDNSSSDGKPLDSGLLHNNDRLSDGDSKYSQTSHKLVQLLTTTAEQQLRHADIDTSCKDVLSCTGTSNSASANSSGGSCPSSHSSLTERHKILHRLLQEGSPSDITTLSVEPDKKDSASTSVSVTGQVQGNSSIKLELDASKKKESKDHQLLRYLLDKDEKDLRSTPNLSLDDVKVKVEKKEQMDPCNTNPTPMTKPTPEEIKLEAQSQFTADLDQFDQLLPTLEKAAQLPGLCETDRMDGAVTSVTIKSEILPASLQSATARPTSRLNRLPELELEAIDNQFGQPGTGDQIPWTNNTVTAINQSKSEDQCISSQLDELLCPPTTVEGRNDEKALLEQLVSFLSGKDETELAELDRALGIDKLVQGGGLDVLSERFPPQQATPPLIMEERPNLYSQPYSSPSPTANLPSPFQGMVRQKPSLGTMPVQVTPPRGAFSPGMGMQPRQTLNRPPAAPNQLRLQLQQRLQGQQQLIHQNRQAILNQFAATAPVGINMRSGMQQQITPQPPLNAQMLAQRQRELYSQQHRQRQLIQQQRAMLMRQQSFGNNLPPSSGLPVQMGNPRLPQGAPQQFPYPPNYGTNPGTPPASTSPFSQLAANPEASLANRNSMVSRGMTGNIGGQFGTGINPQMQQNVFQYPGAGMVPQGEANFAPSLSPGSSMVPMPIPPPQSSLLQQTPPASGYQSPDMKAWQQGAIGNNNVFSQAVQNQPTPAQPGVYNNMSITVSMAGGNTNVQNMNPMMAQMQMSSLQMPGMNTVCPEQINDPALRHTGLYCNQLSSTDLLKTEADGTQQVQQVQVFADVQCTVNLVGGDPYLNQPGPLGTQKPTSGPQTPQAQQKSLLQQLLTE
NR2F2 inh: inhibitors of human COUP-TFII (NR2F2). HEK293T NGFI-A luciferase reporter, luminescence. inhibition, % at 8.6 µM. 370,000 tested, 0.7% active. AID 686940;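 active means inhibition above a per-plate cutoff, mean inhibition of test wells between control levels plus 3 SD, cut at about 38% in these data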;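 further: cells cotransfected with COUP-TFII expression vector driving the NGFI-A reporter; 0% = median of COUP-TF2 test wells and 100% = reporter-only cells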
NR5A2 inv ag: inverse agonists of human LRH-1 (NR5A2); HEK293T StAR-luciferase reporter, LRH-1 transfected, 24 h; inhibition, % at 3.6 µM; 360,000 tested, 0.13% active;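 active means inhibition above the mean inhibition of all tested compounds plus 3 SD, cut at about 73% in these data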;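 further: 0% = DMSO wells and 100% = reporter-only cells lacking LRH-1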
SRC3 inh: human NCOA3 inhibition | 360,000 tested, 0.17% active | HEK293 GAL4-SRC3 luciferase reporter, luminescence | inhibition, % at 3.6 µM;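 active means inhibition above a per-campaign cutoff, the mean of all compounds plus 3 SD, cut at about 60% in these data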;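 further: 0% = DMSO-treated cells and 100% = gossypol-treated cells at 36 µM; higher means less SRC3-driven luciferase light from the GAL4 reporter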
NCOA2 inhibitor: human SRC2 (NCOA2) inhibition. Q15596. HEK293 GAL4-SRC2 luciferase reporter, luminescence. inhibition, % at 9 µM. 370,000 tested, 0.17% active;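 active means inhibition above the mean inhibition of all tested compounds plus 3 SD, set per campaign, cut at about 52% in these data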;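 further: 0% = DMSO treated cells and 100% = cells given Gossypol at 36 µM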
GalR3 antag conf: GalR3 (human) antagonism, confirmation | shares compounds with GalR3 antagonist | HEK293 GalR3 CNG cAMP biosensor, membrane potential fluorescence; galR3 fused to GalR1 carboxy tail; challenged with forskolin and galanin at EC90 | inhibition, % at 3 µM | 1,600 tested, 59% active;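 active means inhibition above the primary screen's cutoff, the mean inhibition of all screened compounds plus 3 SD, cut at about 13% in these data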;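 further: 0% = forskolin plus galanin and 100% = forskolin alone with DMSO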
HEK-CNG parental: counter-screen for GalR3 antagonists: nonspecific agonists in parental HEK-CNG cells. shares compounds with GalR3 antagonist. HEK293-CNG parental cells, cAMP membrane potential fluorescence; normalised: DMSO wells 0%, forskolin wells 100%. activation, % at 3 µM. 1,600 tested, 10% active. AID 652268; in the data active means activation above about 1.3%
Starred values were filed as active, the others as inactive; x = no result given. This is a sample that favours compounds with a hit; in the whole collection about 1.1% have one here.

SMILES	GalR3 antagonist	SRC1 inh	NR2F2 inh	NR5A2 inv ag	SRC3 inh	NCOA2 inhibitor	GalR3 antag conf	HEK-CNG parental
COc1ccc(S[C@]2(C(=O)N3CCN(c4ncccn4)CC3)CC(=O)N(C(=O)c3ccccc3)[C@@H]2c2ccc(OC)cc2)cc1	x	x	7.2	x	x	-4.2	x	x
COc1ccc(-c2cc(NC=O)c3ncc(-c4ccc(OC)c(OC)c4)n3c2)c(OC)c1	44.4*	-40.0	-103.8	41.3	-5.9	18.0	24.8*	1.1
O=C(NCc1cccs1)C1CCCN1C(=O)Nc1ccccc1Cl (stereo not drawn)	-7.7	-5.9	-10.8	15.4	9.3	-18.8	x	x
Cc1c(C(=O)Nc2ccc3c(c2)OCCO3)sc2nc(-c3ccccc3)cn12	-2.3	10.4	32.3	-28.4	24.8	-6.9	x	x
C=CCn1c(C)cc(C(=O)COC(=O)c2ccc(N)c([N+](=O)[O-])c2)c1C	-1.1	-102.3	-40.4	-139.4	-70.1	-39.3	x	x
COc1cc(C(=O)O[C@H]2CC(C)=CC[C@@]3(C)CC[C@@](O)(C(C)C)[C@H]23)ccc1O	25.8*	8.2	-3.1	16.8	-18.1	-5.6	21.3*	0.1
COc1ccc(NC(=O)N2CCC(c3nc4ccc(Cl)cc4[nH]3)CC2)cc1OC	x	x	-3.9	x	x	20.2	x	x
Cc1ccc(C(=O)N(C)[C@H]2C[C@H]3c4[nH]c5c(-c6ccc7c(c6)OCO7)cccc5c4CCN3C[C@H]2[C@H](C)O)cc1	x	x	-1.3	x	x	13.5	x	x
Cc1ccc2c(c1)C1CS(=O)(=O)N(Cc3ccc(F)cc3)CN1C2 (stereo not drawn)	x	x	25.8	x	x	-5.8	x	x
Nc1nc(Cl)nc2c1ncn2[C@H]1C[C@H](O)[C@@H](CO)O1	49.3*	3.2	-54.5	18.3	-29.8	-40.6	56.9*	1.3*
CC(=O)c1ccc(S(=O)(=O)N2CCN(C(C)=O)CC2)cc1	16.4*	-2.5	12.9	16.7	-19.8	-8.4	1.0	-0.1
N#Cc1cccnc1N1CCN(C(=O)c2cccc3c2C(=O)c2ccc(Cl)cc2S3(=O)=O)CC1	23.3*	-10.6	-12.2	3.5	-0.6	-19.4	29.8*	0.2
Cc1ccc(OCC(=O)Nc2cc(S(=O)(=O)N3CCCCC3)ccc2C)c([N+](=O)[O-])n1	12.8*	-6.5	20.9	-2.3	12.3	-5.3	0.4	-0.2
Cc1cc(-c2cn3ccccc3n2)c(C)n1-c1ccccc1	13.3*	-78.9	-17.3	-123.2	-94.9	-50.2	4.2	0.1
O=C(NCCc1ccc(Cl)cc1)c1ccc2nc(N3CCOCC3)sc2c1	16.2*	-12.7	9.9	-0.9	-4.9	-21.3	19.0*	-0.4
O=C(Nc1ccc(Cl)c(Cl)c1)C1CCCN1S(=O)(=O)c1cccc2cccnc12 (stereo not drawn)	x	x	16.5	x	x	30.2	x	x
COCCn1c(C)cc(C(=O)CSc2ccc3ccccc3n2)c1C	-0.7	-69.6	-0.3	-100.0	-61.5	-30.3	x	x
COc1cc(C2C3=C(CCCC3=O)Nc3ccc4ncccc4c32)ccc1O (stereo not drawn)	15.1*	-14.2	-11.8	-17.4	3.8	-50.8	6.4	-0.4
C=CCNc1ncnc2c1ncn2C1OC(CO)C(O)C1O (stereo not drawn)	98.8*	-41.9	-19.6	-17.4	-1.8	-13.9	99.3*	0.7
O=C(c1ccc(Cn2ccc([N+](=O)[O-])n2)cc1)N1CCN(Cc2ccccc2)CC1	-8.8	1.6	10.6	24.1	15.3	16.2	x	x
CCCCCCN1CCS(=O)(=O)N(Cc2ccccc2)C(C(=O)OC)C1 (stereo not drawn)	x	x	16.3	x	x	6.5	x	x
CCn1c2c(c(=N)c3c1CCC3)CCC2	-1.9	8.5	11.8	-9.8	9.3	32.5	x	x
C[C@@H](CO)N(Cc1cn(Cc2ccccc2)nn1)S(=O)(=O)c1ccccc1Br	x	x	-10.6	x	x	10.2	x	x
Cc1cccc(C)c1OCCn1nc(C(=O)O)c2ccccc2c1=O	16.1*	-75.1	-14.1	-34.0	-93.2	-7.4	24.1*	0.3
COC(=O)COc1ccc(-c2ccccc2)cc1C=O	16.7*	5.9	-7.8	-9.6	2.5	-11.3	4.0	0.9
SMILES	GalR3 antagonist	SRC1 inh	NR2F2 inh	NR5A2 inv ag	SRC3 inh	NCOA2 inhibitor	GalR3 antag conf	HEK-CNG parental
COc1cc(/C=N/NC(N)=O)cc(Br)c1OCc1ccccc1C	3.2	-11.6	-17.8	20.5	9.1	11.4	x	x
COc1ccc(N2CCN(CCCNC(=O)CCc3ccc(F)cc3)CC2)cc1	x	x	-21.6	x	x	-10.1	x	x
CCOC(=O)CCCCC(=O)c1[nH]c(=O)[nH]c1CSc1nnc2c3ccccc3n(C(C)C)c2n1	31.4*	-26.2	5.7	-0.5	10.8	19.4	17.6*	0.3
Cc1nc2cc(NC(=O)N3CCC(c4ccccc4)C3)ccc2n1C (stereo not drawn)	31.5*	-50.3	-13.8	-51.1	-27.0	-44.9	0.2	0.0
Cc1ccc(S(C)(=O)=NC(=O)NC(=O)c2c(Cl)cccc2Cl)cc1 (stereo not drawn)	1.0	12.0	12.3	5.8	-4.1	-20.2	x	x
CC(C)(C)N1C(=O)[C@H]2[C@@H](c3ccc(Br)cc3)N3C(=O)N(c4ccccc4)C(=O)[C@@]3(Cc3ccccc3)[C@H]2C1=O	x	-5.2	14.1	-0.6	-14.0	-3.0	1.9	-0.5
N#C/C(=N\Nc1cc(Cl)cc(Cl)c1)c1nnc2n1CCCCC2	15.2*	9.3	6.4	-5.1	11.6	15.4	0.4	1.7*
CC(=O)Nc1cccc(C(=O)/C=C/c2ccc(Br)cc2)c1	15.1*	18.1	4.5	19.1	44.1	10.9	30.2*	-0.4
Cc1cc(OCC(=O)Nc2ccncc2)ccc1Cl	-6.1	0.1	19.9	17.5	10.5	13.1	x	x
COc1ccccc1CNC(=O)c1cnn2c(C(F)F)cc(C)nc12	22.9*	-11.5	-1.7	22.1	7.9	0.8	34.5*	0.3
CCCCc1c(C)nc(Nc2ccc(OC)cc2)[nH]c1=O	27.8*	-88.2	16.0	-0.1	-6.8	6.1	-1.6	0.0
COc1ccc(Cn2c(NC(=O)c3ccccc3)nc(Cc3ccccc3)c2Cc2ccccc2)cc1	x	x	-4.3	x	x	-29.0	x	x
COc1ccc(-c2c3c(=O)n(C)c(=O)n(C)c3cn2-c2cc(OC)ccc2OC)cc1	18.1*	-12.6	-9.1	9.9	-10.6	8.7	20.0*	0.2
O=C1CCC[C@H]2C[C@H](NCc3cccc(F)c3)CC[C@]23CCCN13	x	x	4.8	x	x	x	x	x
COc1ccc(C2CCC3(CCC(=O)N3CCO)CC2)cc1 (stereo not drawn)	x	x	-3.1	x	x	23.4	x	x
C[C@@H]1CN([C@@H](C)CO)C(=O)CCCn2nncc2CO[C@H]1CN(C)S(=O)(=O)c1ccc(-c2ccccc2)cc1	13.0*	10.8	-12.5	-9.0	-2.7	6.8	45.4*	0.1
